Laboratory results taken from the supplement of paper PMC6555819.

Legend:
Experiment in all cases: PBM binding z-score (relative to random genomic background probes); higher = stronger binding; sequences stand for … in GC…GCGATTGACAGCGTAGAATGAAGG
[1] = test system: RARb homodimer (NR concentration 270 nM)
Summary of the method: (§1)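 Each nuclear receptor dimer, without ligand, was incubated for 1 h on custom Agilent 4×180K protein-binding microarrays. Binding was detected with antibodies against each partner (one per run), and scanned fluorescence was regression-normalized. The binding z-scores are referenced to random human genomic background probes.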

[2] = test system: RARg:RXRa (NR concentration 270 nM, RXRa partner concentration 90 nM)
Summary of the method: as §1

[3] = test system: RARg homodimer (NR concentration 270 nM)
Summary of the method: as §1

[4] = test system: RXRa DBDmut IVT, anti-RXR (DBD mutation: RXRa K156A/R161A, NR concentration 90 nM)
Summary of the method: as §1

[5] = test system: RXRa homodimer (NR concentration 180 nM)
Summary of the method: as §1

[6] = test system: THRa:RXRa (NR concentration 90 nM, RXRa partner concentration 90 nM)
Summary of the method: as §1

[7] = test system: THRa homodimer (NR concentration 90 nM)
Summary of the method: as §1

[8] = test system: VDR homodimer (NR concentration 270 nM)
Summary of the method: as §1

Sequence	PBM binding z-score [1]	PBM binding z-score [2]	PBM binding z-score [3]	PBM binding z-score [4]	PBM binding z-score [5]	PBM binding z-score [6]	PBM binding z-score [7]	PBM binding z-score [8]
GCACATAGGTAATACAAGGTGAAAGTCCGATTGT	0.838	0.572	0.547	0.115	0.869	4.19	1.02	-0.0736
AGTCAAAGTTCAGGACGAGGTAACCTAAAGCACG	3.52	4.84	4.86	2.85	3.15	3.88	1.92	2.29
TTACCAAGGTGAGAGGTCGTTGATGCACGCCTTG	1.97	2.58	1.3	0.404	3.24	2.6	1.11	1.66
GATACAGGGTCAAGGCCAGATTACGCGTATTGAT	3.73	5.64	5.39	2.72	6.08	3.68	1.61	2.09
CCAAGTTGGTCAAGGTCACACACGCTATAGGTAC	4.47	5.04	5.36	2.86	5.31	4.06	4.34	4.56
CAAACTAGGTCAAAGGTCTAAGTCGAGCCAACCA	2.9	4.76	4.45	1.96	4.93	3	0.688	1.09
GCTAGTTGGTCAGTAAAAGGTCACACATCGGTCG	5.17	5.41	4.73	0.844	5.27	3.54	1.84	1.47
AGTCAAAGTTCAGGTCGAGGTAACGTAAAGCACG	3.87	4.95	4.97	3.14	3.08	4.18	2.7	2.75
TAGCCTAGGTCATGCGGGCCAGTCTAGTGTCGGC	2.8	3.86	4.19	0.255	2.42	2.75	0.583	0.569
GCAGACAGGTGAAAGGCAGGTAACTCAGGGTGGC	0.611	0.314	-0.0429	-0.432	0.602	1.23	0.167	-0.284
CCAGACAGGTGGAAGGTAACTCAGTCTGGTACGC	0.0116	-0.129	-0.15	-0.527	0.236	-0.18	-0.144	-0.0329
AATACACGGTCATCGTAGGCCAGAGTACGCACAG	2.36	2.06	2.76	0.479	1.07	2.15	-0.0649	0.733
AGTCAAAGTTCATCTAGTTAACGTAAGATATGCT	3.73	5.37	5.78	4.8	4.19	2.13	-0.607	5.21
CGAACTAGGTCATTGACAGGACACTGAATAGTAA	2.8	4.6	3.84	2.58	2.46	3.03	1.06	1.18
CGAACTAGGTCATCCAGGACAGTGAATACATTGA	3.06	4.04	4.85	2.52	2.79	3.59	1.84	1.96
ATCTCTAGGTAAAGACAGTTCAGTGAATGCAAAT	0.886	0.452	0.798	0.247	0.363	1.05	0.425	1.14
TCTAGTTGGTCAAAGGTCACTCACTCGAAATGCG	4.78	6.5	6	2.11	7.54	3.86	2.1	3.03
GGAACGAGGGCACGTTGATAGCAGAGTTTGATGG	1.27	1.53	2	2	0.885	1.41	0.0368	1.03
TCGTGTAGATCAAAGGTTAAGAAAGCCGAAGCCT	1.47	1.76	0.92	0.608	3.14	1.33	0.108	0.111
TAGCCTAGGTCAGATCGGGCCCGTATACGCTATA	1.94	2.58	3.06	-0.297	1.37	2.39	0.0174	-0.316
TCTTATAGATCAACAGGAGGTTAAGAAAGATCGA	0.606	1.45	0.65	1.06	1.47	1.05	-0.19	-0.0267
TCTTGCAGGCCAGAGGGTCACTCAAGAGGTACGG	2.73	2.73	2.38	0.074	2.37	1.79	-0.22	0.546
GCGACTGGGGCAAAGCTGGTTACCATAAGGTTGG	0.208	0.0391	0.0418	0.0315	-0.0119	0.398	-0.232	-0.208
AGTCAAAGTTCATCCAGGTAACGTAAGATATGCT	3.81	5.56	5.81	4.61	4.49	3.57	0.915	5.17
CCTAGTTGGTCAAAGTCACACACGCTATAGGTAC	1.28	0.912	1.23	0.833	0.561	0.212	0.467	0.811
ATCTCTAGGTAAGACTCAGATCAGTGAAGAACGC	-0.0502	0.253	0.295	0.0225	0.0293	0.242	0.333	0.414
CGTCCAAGGTCAGAGGGGTCAGTGAATGCCGAGT	5.33	6.54	7.18	3.32	6.41	4.28	2.82	5.91
TAGCCTAGGTCATGCGCCAGTATACCACGCGAAC	2.94	3.96	4.3	0.931	3.24	3	1.31	0.653
TCTTGTAGATCAAAGGCTAAGAAAGCCGAAGCCT	-0.521	-0.216	-0.29	0.467	0.315	-0.446	-0.464	-0.345
